Reference: PubChem BioAssay (NCATS)
A number with no mark means an inactive call. Results filed as inconclusive are left out. The source made the active and inactive calls. Unless noted, calls come from the whole dose curve; as a rule, active = well fitted curve in the direction sought with a large enough effect; inconclusive = small, poorly fitted or top-dose-only effect, or another doubt; inactive = no such curve, though single readings can be large; an effect the other way counts as inactive or inconclusive.

Tests used:
[1] = target: Cytochrome P450 1A2 (Homo sapiens) (UniProt P05177); assay: p450-cyp1a2 (AID 410; calls by dose curve;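 note: -100% = full effect of reference inhibitor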)
Cytochrome P450 1A2 (Homo sapiens), sequence (P05177 whole entry, looked up): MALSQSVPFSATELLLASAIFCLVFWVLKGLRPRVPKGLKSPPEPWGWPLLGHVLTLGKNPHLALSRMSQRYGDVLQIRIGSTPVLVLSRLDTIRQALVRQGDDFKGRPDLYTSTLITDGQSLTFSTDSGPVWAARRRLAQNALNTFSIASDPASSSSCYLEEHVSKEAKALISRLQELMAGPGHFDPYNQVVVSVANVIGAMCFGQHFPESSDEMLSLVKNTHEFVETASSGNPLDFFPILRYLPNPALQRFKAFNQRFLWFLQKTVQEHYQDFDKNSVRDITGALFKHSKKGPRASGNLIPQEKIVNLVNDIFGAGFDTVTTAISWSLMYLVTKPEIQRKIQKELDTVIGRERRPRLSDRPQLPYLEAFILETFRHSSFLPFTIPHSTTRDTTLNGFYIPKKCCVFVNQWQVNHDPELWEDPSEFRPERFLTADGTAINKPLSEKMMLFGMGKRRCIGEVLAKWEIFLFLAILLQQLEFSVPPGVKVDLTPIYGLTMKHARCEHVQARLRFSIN
Outline: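 Luminescent readout of luciferin formed from Luciferin-ME by human CYP1A2; data normalized against complete inhibition by 57 uM furafylline. Enzyme 20nM, substrate 100uM at Km, 100mM KPO4 buffer, 60 min reaction at room temperature.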

[2] = NFAT Signaling Pathway (AID 444; active = well fitted curve in either direction with a large enough effect, not every such curve was filed as active;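 note: carbachol stimulus at about its EC50 of 1 µM final; % is set by controls: 0 for no effect and ±100 for the full control effect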); conditions: Jurkat NFAT-bla M1, carbachol, beta-lactamase ratio, 5 h; at 17.2 µM (top of the series) unless noted
Outline: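 Jurkat cells with NFAT-driven β-lactamase reporter and co-expressed M1 receptor, stimulated with carbachol (final 1 uM, ~EC50), compound titration, 5 h at 37 °C. CCF4 loaded 1 h at RT; 460/530 nm ratio gave %activity and AC50.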

[3] = Stat Signaling Pathway (AID 446; active = well fitted curve in either direction with a large enough effect, not every such curve was filed as active;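 note: ME-180 cervical cancer cells given 40 pM IL-6 alongside compound; SIE-controlled beta-lactamase reporter measured as 460/530 nm FRET emission ratio; % is set by controls: 0 for no effect and ±100 for the full control effect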); conditions: ME-180 SIE beta-lactamase reporter, IL-6 stimulated, 5 h; at 17.2 µM (top of the series) unless noted
Outline: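 ME-180 cells carrying a SIE-driven beta-lactamase reporter are stimulated with 40 pM IL-6 for 5 h at 37C in the presence of compound. The 460/530 nm FRET substrate ratio is read after 2.5 h at RT. Data are normalised to 300 pM IL-6 and to 125 nM JAK inhibitor controls.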

[4] = target: Glucocorticoid receptor (Homo sapiens) (UniProt P04150); assay: GR-GFP Redistribution (AID 450;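 active = compounds whose dose series gives a full or clear partial fitted curve of increased nuclear translocation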; note: potency is the fitted concentration of half-maximal effect)
Glucocorticoid receptor (Homo sapiens), sequence (P04150 whole entry, looked up, the tested form may be a part): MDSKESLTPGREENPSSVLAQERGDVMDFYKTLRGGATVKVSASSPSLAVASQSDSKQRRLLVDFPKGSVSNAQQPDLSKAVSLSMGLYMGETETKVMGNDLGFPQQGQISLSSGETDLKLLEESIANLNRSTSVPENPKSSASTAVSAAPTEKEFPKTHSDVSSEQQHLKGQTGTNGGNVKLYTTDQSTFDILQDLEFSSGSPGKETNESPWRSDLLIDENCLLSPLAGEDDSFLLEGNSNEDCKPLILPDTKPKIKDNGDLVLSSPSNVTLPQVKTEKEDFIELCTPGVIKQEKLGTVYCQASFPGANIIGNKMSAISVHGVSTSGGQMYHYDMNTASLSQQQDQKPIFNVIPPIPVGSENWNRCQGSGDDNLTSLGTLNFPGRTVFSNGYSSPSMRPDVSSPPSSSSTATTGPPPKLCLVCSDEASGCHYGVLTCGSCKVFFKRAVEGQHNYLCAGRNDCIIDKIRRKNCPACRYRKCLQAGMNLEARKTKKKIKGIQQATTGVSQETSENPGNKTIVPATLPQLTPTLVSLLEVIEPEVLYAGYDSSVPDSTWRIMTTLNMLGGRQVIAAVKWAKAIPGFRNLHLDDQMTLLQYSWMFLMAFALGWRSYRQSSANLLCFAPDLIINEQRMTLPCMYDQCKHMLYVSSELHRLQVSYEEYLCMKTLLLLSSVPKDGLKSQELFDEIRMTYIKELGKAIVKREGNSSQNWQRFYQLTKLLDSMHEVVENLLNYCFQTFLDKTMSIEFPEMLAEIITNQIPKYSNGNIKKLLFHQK

[5] = target: Glucocorticoid receptor (Homo sapiens) (UniProt P04150); assay: GR-EFC Redistribution (AID 451; calls by dose curve; note: potency is the fitted concentration of half-maximal effect); conditions: CHO-K1 GR-EFC translocation, beta-gal luminescence, 2 h
Outline: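 CHO-K1 cells expressing nuclear EA and GR-ED fragments of b-gal; compounds titrated up to 46 uM final, 2 h at 37 C. GR nuclear translocation read as complemented b-gal luminescence after 1 h RT detection.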

[6] = target: Mitogen-activated protein kinase 10 (Mus musculus) (UniProt Q61831); assay: JNK3 AlphaScreen Assay (AID 530; active = well fitted curve in either direction with a large enough effect, not every such curve was filed as active;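 note: kinase came from lysate of stimulated human HepG2 cells; signal reports phosphorylation of biotinylated GST-cJun 1-79 at Ser73 with 10 µM ATP; % is set by controls: 0 for no effect and ±100 for the full control effect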)
Outline: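 Pre-activated (IL-1β/TNFα) JNK3 in HepG2 lysates phosphorylates biotin-GST-cJun(1-79), 10 uM ATP; anti-phospho-cJun(Ser73) AlphaScreen read at room temperature, pH 7.6 Tris buffer. Compounds pre-incubated 15 min as titrations.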

[7] = target: 3',5'-cyclic-AMP phosphodiesterase 4B (Homo sapiens) (UniProt Q07343); assay: qHTS Assay for Inhibitors of PDE-IV (AID 607; active = well fitted activation curve with a large enough effect in the main read-out, with a control signal flat, not every such curve was filed as active; note: % of control where 0% means no effect)
3',5'-cyclic-AMP phosphodiesterase 4B (Homo sapiens), sequence (Q07343 whole entry, looked up): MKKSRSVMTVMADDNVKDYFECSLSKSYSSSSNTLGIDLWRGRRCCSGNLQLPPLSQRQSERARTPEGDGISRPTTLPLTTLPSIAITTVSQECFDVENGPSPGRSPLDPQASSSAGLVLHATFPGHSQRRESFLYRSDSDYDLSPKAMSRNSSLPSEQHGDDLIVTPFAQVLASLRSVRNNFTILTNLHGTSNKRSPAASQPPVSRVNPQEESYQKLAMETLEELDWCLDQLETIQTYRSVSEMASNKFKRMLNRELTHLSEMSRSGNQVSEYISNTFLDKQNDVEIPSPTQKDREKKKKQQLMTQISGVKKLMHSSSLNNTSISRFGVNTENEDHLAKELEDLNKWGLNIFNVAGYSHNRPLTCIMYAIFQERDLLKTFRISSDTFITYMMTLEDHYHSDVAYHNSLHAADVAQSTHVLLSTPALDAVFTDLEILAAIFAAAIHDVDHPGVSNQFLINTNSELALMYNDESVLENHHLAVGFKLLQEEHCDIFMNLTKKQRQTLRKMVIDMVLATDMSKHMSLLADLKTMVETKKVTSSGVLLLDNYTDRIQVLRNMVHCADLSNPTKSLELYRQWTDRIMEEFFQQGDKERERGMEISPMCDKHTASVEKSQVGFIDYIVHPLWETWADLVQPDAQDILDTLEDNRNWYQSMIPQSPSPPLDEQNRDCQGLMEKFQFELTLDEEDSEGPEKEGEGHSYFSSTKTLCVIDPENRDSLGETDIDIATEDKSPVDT
Outline: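 HEK293 ACTOne cells with CNG channel (1000/well), endogenous PDE4; membrane potential dye, compounds up to 22.9 uM final. Fluorescence Ex 535/Em 590; RO 20-1724 (100 uM final) as reference.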

[8] = target: ATP-dependent 6-phosphofructokinase (Trypanosoma brucei brucei) (UniProt O15648); assay: qHTS Assay to Find Inhibitors of T. brucei phosphofructokinase: hit validation (AID 492961);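 note: luminescence reports ADP formed as PFK phosphorylates fructose-6-phosphate with ATP; % is set by controls: 0 for no effect and ±100 for the full control effect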
ATP-dependent 6-phosphofructokinase (Trypanosoma brucei brucei), sequence (O15648 whole entry, looked up): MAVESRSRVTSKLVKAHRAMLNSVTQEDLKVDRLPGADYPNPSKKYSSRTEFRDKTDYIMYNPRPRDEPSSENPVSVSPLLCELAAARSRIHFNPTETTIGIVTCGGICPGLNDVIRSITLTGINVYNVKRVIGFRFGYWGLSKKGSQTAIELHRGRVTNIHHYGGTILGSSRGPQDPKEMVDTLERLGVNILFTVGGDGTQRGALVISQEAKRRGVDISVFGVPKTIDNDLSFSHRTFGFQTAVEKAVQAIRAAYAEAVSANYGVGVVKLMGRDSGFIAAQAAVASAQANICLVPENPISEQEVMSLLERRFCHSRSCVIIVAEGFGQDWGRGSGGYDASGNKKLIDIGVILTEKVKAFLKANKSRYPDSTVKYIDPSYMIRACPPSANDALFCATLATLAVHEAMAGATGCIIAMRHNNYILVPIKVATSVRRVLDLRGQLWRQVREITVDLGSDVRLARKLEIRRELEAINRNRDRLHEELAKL
Outline: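 Compounds titrated; %activity normalized to 0x and 1x enzyme controls, curve-fitted. Readout: ADP-Glo luminescence after 45 min room-temperature reaction of 1.25 nM PFK, 0.1 mM ATP, 0.5 mM F6P, pH 8.0.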

[9] = S16 Schwann cell PMP22 intronic element firefly luciferase assay (AID 624032); note: potency is the fitted concentration of half-maximal effect; nearly all actives have a fitted effect of over 30% in size
Outline: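 Rat S16 Schwann cells stably carrying firefly luciferase driven by a PMP22 intronic element, in 10% FBS, treated 24 h at 37 C. ONE-Glo luminescence normalized to PTC124 control and DMSO (0%); curves classed by r2, magnitude and activity.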

[10] = qHTS profiling for inhibitors of Plasmodium falciparum proliferation (AID 504749); note: potency is the fitted concentration of half-maximal effect; nearly all actives have a fitted effect of over 60% in size; conditions: P. falciparum in erythrocytes, SYBR Green DNA, 72 h
Outline: (§1)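 P. falciparum-infected erythrocytes (0.3% parasitemia, 2.5% hematocrit) incubated with compound 72 h at 37 C, 5% CO2. Parasite DNA detected by SYBR Green after lysis, overnight at room temperature; normalised to 0.29 uM artemisinin and DMSO.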

3D7 = assay: as above; conditions: P. falciparum in erythrocytes, SYBR Green DNA, 72 h; series mostly up to 28.7 µM
Outline: as §1

7G8 = assay: as above; conditions: P. falciparum in erythrocytes, SYBR Green DNA, 72 h; series mostly up to 28.7 µM
Outline: as §1

AA1029 = assay: as above; conditions: P. falciparum in erythrocytes, SYBR Green DNA, 72 h; series mostly up to 28.7 µM
Outline: as §1

AS120 = assay: as above; conditions: P. falciparum in erythrocytes, SYBR Green DNA, 72 h; series mostly up to 28.7 µM
Outline: as §1

ATS189 = assay: as above; conditions: P. falciparum in erythrocytes, SYBR Green DNA, 72 h; series mostly up to 28.7 µM
Outline: as §1

ATS95 = assay: as above; conditions: P. falciparum in erythrocytes, SYBR Green DNA, 72 h; series mostly up to 28.7 µM
Outline: as §1

C2A = assay: as above; conditions: P. falciparum in erythrocytes, SYBR Green DNA, 72 h; series mostly up to 28.7 µM
Outline: as §1

CP185 = assay: as above; conditions: P. falciparum in erythrocytes, SYBR Green DNA, 72 h; series mostly up to 28.7 µM
Outline: as §1

CP191 = assay: as above; conditions: P. falciparum in erythrocytes, SYBR Green DNA, 72 h; series mostly up to 28.7 µM
Outline: as §1

CP192 = assay: as above; conditions: P. falciparum in erythrocytes, SYBR Green DNA, 72 h; series mostly up to 28.7 µM
Outline: as §1

CP194 = assay: as above; conditions: P. falciparum in erythrocytes, SYBR Green DNA, 72 h; series mostly up to 28.7 µM
Outline: as §1

CP201 = assay: as above; conditions: P. falciparum in erythrocytes, SYBR Green DNA, 72 h; series mostly up to 28.7 µM
Outline: as §1

CP203 = assay: as above; conditions: P. falciparum in erythrocytes, SYBR Green DNA, 72 h; series mostly up to 28.7 µM
Outline: as §1

CP211 = assay: as above; conditions: P. falciparum in erythrocytes, SYBR Green DNA, 72 h; series mostly up to 28.7 µM
Outline: as §1

CP215 = assay: as above; conditions: P. falciparum in erythrocytes, SYBR Green DNA, 72 h; series mostly up to 28.7 µM
Outline: as §1

CP217 = assay: as above; conditions: P. falciparum in erythrocytes, SYBR Green DNA, 72 h; series mostly up to 28.7 µM
Outline: as §1

CP237 = assay: as above; conditions: P. falciparum in erythrocytes, SYBR Green DNA, 72 h; series mostly up to 28.7 µM
Outline: as §1

CP238 = assay: as above; conditions: P. falciparum in erythrocytes, SYBR Green DNA, 72 h; series mostly up to 28.7 µM
Outline: as §1

CP247 = assay: as above; conditions: P. falciparum in erythrocytes, SYBR Green DNA, 72 h; series mostly up to 28.7 µM
Outline: as §1

CP250 = assay: as above; conditions: P. falciparum in erythrocytes, SYBR Green DNA, 72 h; series mostly up to 28.7 µM
Outline: as §1

CP252 = assay: as above; conditions: P. falciparum in erythrocytes, SYBR Green DNA, 72 h; series mostly up to 28.7 µM
Outline: as §1

CP256 = assay: as above; conditions: P. falciparum in erythrocytes, SYBR Green DNA, 72 h; series mostly up to 28.7 µM
Outline: as §1

CP260 = assay: as above; conditions: P. falciparum in erythrocytes, SYBR Green DNA, 72 h; series mostly up to 28.7 µM
Outline: as §1

Question: Which results are given for `CC[C@]1([C@H]2O[C@@H]([C@@H]3O[C@](O)(CO)[C@@H](C)C[C@H]3C)C[C@H]2C)CC[C@@H]([C@]2(C)CC[C@@]3(C[C@@H](O)[C@@H](C)[C@@H]([C@H](C)[C@H](OC)[C@H](C)C(=O)O)O3)O2)O1`?
Answer: Potency [1]: inactive; activity change, negative = inhibition [2]: 20.4%; activity, negative = inhibition [3]: -3.04%; Potency [4]: > 20600 nM; Potency [5]: > 20600 nM; Potency [6]: inactive; Potency [7]: inactive; Potency [8]: inactive; Potency [9]: 510 nM (active); Potency ([10]; parasite line A): 25.1 nM (active); Potency ([10]; parasite line B): 25.1 nM (active); Potency (3D7): 25.1 nM (active); Potency (7G8): 15.8 nM (active); Potency (AA1029): 39.8 nM (active); Potency (AS120): 22.4 nM (active); Potency (ATS189): 50.1 nM (active); Potency (ATS95): 50.1 nM (active); Potency (C2A): 28.2 nM (active); Potency (CP185): 50.1 nM (active); Potency (CP191): 31.6 nM (active); Potency (CP192): 33.8 nM (active); Potency (CP194): 33.8 nM (active); Potency (CP201): 42.6 nM (active); Potency (CP203): 23.9 nM (active); Potency (CP211): 33.8 nM (active); Potency (CP215): 33.8 nM (active); Potency (CP217): 39.8 nM (active); Potency (CP237): 17.8 nM (active); Potency (CP238): 35.5 nM (active); Potency (CP247): 31.6 nM (active); Potency (CP250): 39.8 nM (active); Potency (CP252): 35.5 nM (active); Potency (CP256): 50.1 nM (active); Potency (CP260): 20 nM (active)
